Assay [1] concerns Plasmodium falciparum Sir2 (PF13_0152, Sir2A). Description: Plasmodium falciparum Sir2A binding compounds – biochemical, small-molecule microarray, 635 nm fluorescence, primary screen (AID 1098).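 Further: score merges spot fluorescence intensity with its signal-to-noise ratio.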 As to conditions: fluorescence 635 nm, higher = more signal.
A short description of assay [2]: probe aDKK1 binding to arrayed compounds – biochemical, biotinylated probe, 635/667 nm fluorescence, primary screen (AID 1099).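 Further: score merges 667nm spot fluorescence with signal to noise across triplicate slides.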 As to conditions: small-molecule microarray, higher = more signal.
The nature of assay [3]: probe aCHRDL2 binding to arrayed compounds – biochemical, biotinylated probe, 635/667 nm fluorescence, primary screen (AID 1100). The following applies: small-molecule microarray, higher = more signal.
Assay [4] is described as follows: change in splice reporter luminescence, either direction, cell-based, HEK293, spliceosome inhibition project, primary screen (AID 1101).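 Further: HEK293 cells carrying a splicing-competent luciferase reporter gene; test concentration not given here.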 As to conditions: HEK293 splicing luciferase reporter, 24 h, higher = more signal, called active from +8 up or from −8 down. Background: Reporter assays use an easily measured gene product as a stand-in for the process of interest.

Assay [5] deals with Fibroblast growth factor 10 (Homo sapiens) (UniProt O15520). Nature of the assay: compounds binding fibroblast growth factor 10 – biochemical, small-molecule microarray, 635 nm fluorescence, primary screen (AID 1102). The following applies: FGF10 binding, fluorescence 635 nm, higher = more signal.
In assay [6] the test system is glycogen synthase kinase-3 (GSK3A per assay name; protocol says GSK3B). Nature of the assay: compounds binding glycogen synthase kinase-3 – biochemical, small-molecule microarray, 635 nm fluorescence, GSK3A, primary screen (AID 1103). Further: the record names both GSK3A and GSK3B. As to conditions: fluorescence 635 nm, higher = more signal.
Assay [7] has as its target Epidermal growth factor receptor (Homo sapiens) (UniProt P00533). Description: compounds binding epidermal growth factor receptor – biochemical, small-molecule microarray, 635 nm fluorescence, primary screen (AID 1104).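 Further: score merges 667 nm emission intensity with spot signal to noise over triplicate slides.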 As to conditions: EGFR binding, higher = more signal.
The target of assay [8] is Follistatin-related protein 3 (Homo sapiens) (UniProt O95633). Description: compounds binding follistatin-related protein 3 – biochemical, small-molecule microarray, 635 nm fluorescence, primary screen (AID 1105).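 Further: score merges emission near 667 nm and signal to noise per printed spot across three slides.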 The following applies: FSTL3 binding, higher = more signal.
The target of assay [9] is Dickkopf-related protein 1 (Homo sapiens) (UniProt O94907). Nature of the assay: small molecules binding DKK1 protein – biochemical, small-molecule microarray, 635 nm fluorescence scan, primary screen (AID 1106).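 Further: score merges emission near 667 nm with signal to noise over three replicate slides.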 The following applies: higher = more signal.
The subject of assay [10] is Inhibin beta A chain (activin A). Nature of the assay: small molecules binding activin A – biochemical, small-molecule microarray, 635 nm fluorescence scan, primary screen (AID 1107).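 Further: mouse activin A protein probed at 4.33 µg/mL on printed slides; score merges bound-protein fluorescence near 667 nm with spot signal-to-noise.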 As to conditions: INHBA, higher = more signal.
In assay [11] the test system is Human papillomavirus type 1a protein E7 (residues 44-93). Description: small molecules binding HPV E7 44-93 – biochemical, small-molecule microarray, residues 44-93, 635 nm fluorescence, primary screen (AID 1108).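 Further: E7 fragment applied at 1 µg/mL in TBST for 1 h at 4 C; score combines spot fluorescence with its signal to noise ratio.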 The following applies: fluorescence 635 nm, higher = more signal.
Assay [12] can be described thus: hepatitis C replication reporter changes, two-sided – Huh7 cells, luciferase reporter, HCV replication inhibitor project, primary screen (AID 1109).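 Further: huh7 hepatoma cells harbouring a luciferase neomycin HCV replicon reporter; luciferase luminescence as measure of HCV replicon replication; test concentration not given here.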 The following applies: Huh7 HCV replicon luciferase reporter, 48 h; higher = more signal.
In assay [13] the target is Left-right determination factor 2 (Homo sapiens) (UniProt O00292). Description: small molecules binding LEFTY2 protein – biochemical, small-molecule microarray, 635 nm fluorescence scan, primary screen (AID 1110). The following applies: higher = more signal.
Assay [14] addresses Calmodulin-1 (Homo sapiens) (UniProt P0DP23). Nature of the assay: small molecules binding calmodulin-1 with EGTA – biochemical, small-molecule microarray, Cy5-labelled CALM1, profiling panel (AID 1111).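 Further: labelled calmodulin applied in Tris saline Tween buffer holding calcium plus EGTA and DTT.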 The following applies: Cy5-CALM1 binding fluorescence, higher = more signal.
Assay [15] shares this target. Nature of the assay: small molecules binding Ca-loaded calmodulin-1 – biochemical, small-molecule microarray, Cy5-labelled CALM1, plus calcium, artefact control for SMM control-protein annotation, profiling panel (AID 1112).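 Further: score merges spot fluorescence with signal to noise from triplicate slides.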 The following applies: Cy5-CALM1 binding fluorescence, higher = more signal.
The nature of assay [16]: probe aWnt5a binding to arrayed compounds – biochemical, biotinylated probe, 635/667 nm fluorescence, primary screen (AID 1113).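 Further: score merges 667 nm fluorescence intensity with signal-to-noise per printed feature.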 As to conditions: small-molecule microarray, higher = more signal.
The nature of assay [17]: probe aShh binding to arrayed compounds – biochemical, biotinylated probe, 635/667 nm fluorescence, primary screen (AID 1114).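 Further: probe is biotin-labelled aShh protein from a stem cell growth factor screen; measures binding of labelled protein to compounds printed on the slide; score merges feature fluorescence at 667 nm with signal-to-noise.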 The following applies: small-molecule microarray, higher = more signal.
Assay [18] is described as follows: probe aNog binding to arrayed compounds – biochemical, biotinylated probe, 635/667 nm fluorescence, primary screen (AID 1115).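 Further: probe is biotinylated aNog protein used at 0.15 µg/mL for 1 h at 4 C; z-score combines 667 nm fluorescence of each spot with its signal to noise.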 As to conditions: small-molecule microarray, higher = more signal.
Assay [19] has as its target Torsin-1A-interacting protein 1 (Homo sapiens) (UniProt Q5JTV8). Description: compound microarray binding of lysate hLAP1 – cell lysate, small-molecule microarray, COS7 lysate, 635/667 nm fluorescence, primary screen (AID 1116). As to conditions: 635 nm fluorescence, higher = more signal.
Assay [20] concerns the target Alpha-bungarotoxin (Bungarus multicinctus) (UniProt P60615). Nature of the assay: compounds binding labelled alpha-BTX control protein – biochemical, small-molecule microarray, Alexa647 label, 635/667 nm fluorescence, artefact control for SMM control protein annotation, profiling panel (AID 1117). As to conditions: alpha-BTX-A647 binding fluorescence, higher = more signal.

SMILES strings stand for the structures. Calls of active or inactive are those of the source.

Sequence of Epidermal growth factor receptor (Homo sapiens) (P00533 whole entry, looked up): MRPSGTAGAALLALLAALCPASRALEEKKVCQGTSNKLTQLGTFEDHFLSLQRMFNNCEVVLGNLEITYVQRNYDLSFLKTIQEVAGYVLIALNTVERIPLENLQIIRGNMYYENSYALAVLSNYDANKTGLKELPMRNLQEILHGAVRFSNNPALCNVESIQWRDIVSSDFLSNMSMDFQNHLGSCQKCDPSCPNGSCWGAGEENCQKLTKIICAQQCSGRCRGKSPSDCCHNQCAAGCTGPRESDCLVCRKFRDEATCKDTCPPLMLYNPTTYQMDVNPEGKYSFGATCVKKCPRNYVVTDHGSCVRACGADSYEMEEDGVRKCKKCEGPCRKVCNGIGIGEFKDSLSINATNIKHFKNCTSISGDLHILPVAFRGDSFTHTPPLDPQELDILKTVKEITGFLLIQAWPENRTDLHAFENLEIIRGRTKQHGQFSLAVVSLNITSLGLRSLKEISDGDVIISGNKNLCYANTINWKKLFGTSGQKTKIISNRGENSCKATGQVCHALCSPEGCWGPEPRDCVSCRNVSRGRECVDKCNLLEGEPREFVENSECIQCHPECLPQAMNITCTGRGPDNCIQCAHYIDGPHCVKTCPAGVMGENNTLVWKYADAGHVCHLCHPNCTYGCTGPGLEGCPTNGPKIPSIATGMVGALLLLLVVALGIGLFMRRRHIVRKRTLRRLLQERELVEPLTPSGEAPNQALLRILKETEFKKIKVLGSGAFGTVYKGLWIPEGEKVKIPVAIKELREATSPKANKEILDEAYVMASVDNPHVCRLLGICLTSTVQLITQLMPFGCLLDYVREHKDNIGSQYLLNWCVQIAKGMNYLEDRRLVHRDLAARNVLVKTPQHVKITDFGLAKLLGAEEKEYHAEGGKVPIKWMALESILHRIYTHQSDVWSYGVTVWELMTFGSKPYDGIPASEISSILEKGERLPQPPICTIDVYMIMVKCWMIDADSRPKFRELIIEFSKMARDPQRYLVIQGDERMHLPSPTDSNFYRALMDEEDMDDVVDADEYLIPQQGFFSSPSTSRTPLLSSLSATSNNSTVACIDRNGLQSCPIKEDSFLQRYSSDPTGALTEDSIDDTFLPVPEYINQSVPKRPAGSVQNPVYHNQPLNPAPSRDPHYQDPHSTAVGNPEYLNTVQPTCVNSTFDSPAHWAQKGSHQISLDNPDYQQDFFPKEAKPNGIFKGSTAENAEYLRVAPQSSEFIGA
Sequence of Torsin-1A-interacting protein 1 (Homo sapiens) (Q5JTV8 whole entry, looked up): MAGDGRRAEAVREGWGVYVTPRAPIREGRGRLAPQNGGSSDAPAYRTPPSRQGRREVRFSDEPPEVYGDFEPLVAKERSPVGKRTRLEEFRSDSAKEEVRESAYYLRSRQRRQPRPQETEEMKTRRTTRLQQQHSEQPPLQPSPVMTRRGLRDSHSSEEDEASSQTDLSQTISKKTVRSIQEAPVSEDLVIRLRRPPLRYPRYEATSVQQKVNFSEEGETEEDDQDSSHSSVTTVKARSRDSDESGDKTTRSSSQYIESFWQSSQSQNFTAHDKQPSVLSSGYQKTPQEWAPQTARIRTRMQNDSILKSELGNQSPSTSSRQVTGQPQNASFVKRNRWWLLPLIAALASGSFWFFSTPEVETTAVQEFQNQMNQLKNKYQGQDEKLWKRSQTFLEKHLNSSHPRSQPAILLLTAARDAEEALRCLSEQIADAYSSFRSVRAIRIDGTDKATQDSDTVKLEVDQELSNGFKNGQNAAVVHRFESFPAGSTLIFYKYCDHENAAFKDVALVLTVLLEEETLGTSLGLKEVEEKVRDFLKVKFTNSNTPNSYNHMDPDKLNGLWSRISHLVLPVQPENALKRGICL
Sequence of Dickkopf-related protein 1 (Homo sapiens) (O94907 whole entry, looked up): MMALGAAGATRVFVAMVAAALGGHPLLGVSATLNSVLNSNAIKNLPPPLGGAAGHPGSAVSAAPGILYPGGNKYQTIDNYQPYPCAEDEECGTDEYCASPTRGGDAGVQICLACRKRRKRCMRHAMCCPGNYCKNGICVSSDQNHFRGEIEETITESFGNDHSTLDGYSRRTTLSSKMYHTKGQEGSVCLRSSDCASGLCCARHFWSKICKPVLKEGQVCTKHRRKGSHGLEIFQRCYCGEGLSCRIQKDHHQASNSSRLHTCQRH
Sequence of Follistatin-related protein 3 (Homo sapiens) (O95633 whole entry, looked up): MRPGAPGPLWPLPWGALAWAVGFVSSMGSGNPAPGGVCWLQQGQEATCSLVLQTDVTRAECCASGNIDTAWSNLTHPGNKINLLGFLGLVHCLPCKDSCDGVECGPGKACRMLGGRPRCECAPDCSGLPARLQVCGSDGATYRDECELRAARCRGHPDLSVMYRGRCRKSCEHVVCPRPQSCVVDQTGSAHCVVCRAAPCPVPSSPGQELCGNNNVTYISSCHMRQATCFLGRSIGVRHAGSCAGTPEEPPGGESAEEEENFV
Sequence of Left-right determination factor 2 (Homo sapiens) (O00292 whole entry, looked up): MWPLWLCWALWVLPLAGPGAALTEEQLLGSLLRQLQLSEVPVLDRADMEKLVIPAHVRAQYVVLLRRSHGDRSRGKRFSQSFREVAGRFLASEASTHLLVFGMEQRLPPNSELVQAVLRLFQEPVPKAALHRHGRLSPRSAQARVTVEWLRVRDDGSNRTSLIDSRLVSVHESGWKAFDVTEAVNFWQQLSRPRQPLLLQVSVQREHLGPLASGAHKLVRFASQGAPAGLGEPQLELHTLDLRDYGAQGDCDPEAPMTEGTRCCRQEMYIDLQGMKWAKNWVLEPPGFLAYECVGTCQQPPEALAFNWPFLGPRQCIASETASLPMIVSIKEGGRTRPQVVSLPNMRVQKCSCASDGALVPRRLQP
Sequence of Fibroblast growth factor 10 (Homo sapiens) (O15520 whole entry, looked up): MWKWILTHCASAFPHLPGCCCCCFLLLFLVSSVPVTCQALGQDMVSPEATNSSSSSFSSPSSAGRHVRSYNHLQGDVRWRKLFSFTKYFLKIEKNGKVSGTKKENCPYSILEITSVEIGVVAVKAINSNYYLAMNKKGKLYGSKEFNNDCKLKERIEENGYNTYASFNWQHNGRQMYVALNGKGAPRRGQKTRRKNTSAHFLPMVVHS
Sequence of Alpha-bungarotoxin (Bungarus multicinctus) (P60615 whole entry, looked up): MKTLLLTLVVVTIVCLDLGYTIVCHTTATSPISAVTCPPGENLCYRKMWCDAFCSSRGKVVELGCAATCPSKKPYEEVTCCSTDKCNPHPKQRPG

Take `COc1cc2c(cc1OC)CN(C(=O)[C@@H]1[C@H]3C(=O)O[C@H](c4ccccc4)[C@H](c4ccccc4)N3[C@H](c3ccccc3OCCO)[C@@]13C(=O)Nc1ccc(C#CCCO)cc13)CC2`: the composite z-score turned out to be 1.53 in assay [1]; 0.235 in [2]; 0.547 in [3]; 0.885 in [5]; 0.926 in assay [6]; 0.179 in assay [7]. In addition, the composite z-score in assay [8] turned out to be 0.896; in [9], 0.249; in [10], 0.91; in [11], 1.35; in assay [13], 0.268; in assay [14] it was 1.16. Moreover, the composite z-score in assay [15] was 0.104; in assay [16] it was -0.133; in [17] it was 0.292; in assay [18], 1.16; in assay [19], 2.22; in assay [20], 1.49. Also, the z-score in assay [4] was 0.107 (inactive); in assay [12], -2.36.
With `C=C(COC)/C(=C/C[C@@H](OC(=O)c1ccncc1)c1ccc(CO)o1)c1cc(C(=O)OC)ccc1OC`, the composite z-score is 1.2 in assay [1]; 0.0709 in [2]; -0.623 in assay [3]; 1.47 in [5]; 1.15 in assay [6]; 1.06 in [7]. Also, the composite z-score in [8] stood at 1.48; in [9], 1.27; in [10] it was 1.03; in [11], 1.4; in [13] it was 1.44; in assay [14], 0.209. The composite z-score is -0.708 in [15]; 0.0077 in [16]; -0.138 in [17]; -0.18 in [18]; 0.877 in assay [19]; 0.702 in assay [20]. Further, the z-score in [4] was 0.804 (inactive); in [12], -0.557.
Turning to `COc1cc(NN2C(C(O)c3ccco3)C=CC3C(=O)N(c4ccccc4)C(=O)C32)cc(OC)c1OC` (stereo not given), the composite z-score was 1.69 in [1]; 0.157 in assay [2]; 0.485 in [3]; -0.0151 in [5]; -0.0659 in assay [6]; -0.395 in assay [7]. The composite z-score in assay [8] was 0.373; in assay [9], -0.21; in assay [10] it was 0.914; in assay [11], -0.271; in [13], -0.198; in assay [14], -0.3. Further, the composite z-score is -0.657 in assay [15]; -0.213 in [16]; -0.29 in assay [17]; 0.133 in assay [18]; 1.05 in [19]; 0.425 in [20]. Also, the results for the z-score in assay [4] and in assay [12] were 0.523 (inactive) and -0.937, respectively.
On to `C=C(COC)/C(=C/C[C@@H](OC(C)=O)c1ccc(OCCO)cc1)c1cnc2ccccc2c1`, for which the composite z-score was 1.14 in assay [1]; -0.151 in assay [2]; 0.352 in assay [3]; 1.57 in [5]; 0.369 in [6]; 0.824 in assay [7]. Further, the composite z-score in [8] is 1.49; in [9], 1.25; in assay [10], 1.7; in assay [11], 0.487; in assay [13] it was 0.989; in [14] it was 0.263. Besides, the composite z-score in assay [15] was -0.731; in [16], -0.0761; in assay [17] it was 0.0557; in [18], -0.1; in assay [19], 0.174; in assay [20] it was 1.63. The z-score in assay [4] is -0.949 (inactive); in [12] it was -1.19.
For `O=C1O[C@@H](c2ccccc2)[C@@H](c2ccccc2)N2[C@@H](c3ccccc3OCCO)[C@]3(C(=O)Nc4ccc(C#CC5=CCCCC5)cc43)[C@@H](C(=O)N3CCCCCCC3)[C@H]12`, the composite z-score in assay [1] was 2.01; in assay [2], 2.94; in assay [3] it was 1.63; in assay [5], 1.54; in [6] it was 1.39; in [7], 1.81. For the same molecule, the composite z-score in assay [8] is 1.75; in [9], 2.56; in assay [10], 1.8; in [11], 1.52; in assay [13], 1.74; in assay [14], 3.02. For the same molecule, the composite z-score in assay [15] was 1.72; in assay [16], 1.4; in [17], 3.21; in [18], 3.35; in [19], 5.37; in assay [20], 3.65. Further, the z-score in [4] was -1.06 (inactive); in assay [12], -3.29.
Regarding `C=C(C)[C@@H]1CC=C(C(O)C2C=CC3C(=O)N(c4ccccc4)C(=O)C3N2Nc2ccccc2)CC1` (stereo not given in full), the composite z-score in [1] is 0.972; in [2], 1.06; in [3], 0.906; in assay [5] it was 0.852; in assay [6], 1.32; in assay [7] it was -0.747. Further, the composite z-score in assay [8] was 1.15; in [9], 0.364; in assay [10] it was 0.622; in assay [11], 0.478; in [13] it was 0.261; in assay [14], 2.06. Moreover, the composite z-score was 0.103 in assay [15]; 0.212 in [16]; 0.642 in [17]; 1.95 in assay [18]; 1.79 in assay [19]; 2.62 in assay [20]. In addition, the values for the z-score in assay [4] and in assay [12] were 0.0541 (inactive) and -1.38, respectively.
